Compounds with a hit are over-represented: about 13% of the library has one in this group of screens.
HCV inhibitor = inhibitors of hepatitis C virus infection; Huh7.5.1 HCVcc-Cre infection, luciferase reporter, 44 h; Potency, µM (top dose mostly 41.8 µM), for inactives: at the top dose activity change, negative = inhibition, usual class: inhibitors; 340,000 tested, 3.4% active; further: potency means the concentration at half of the fitted maximal effect
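Cells (1,000/well) were plated 4 h before compound, then infected with HCVcc-Cre virus (~0.5 moi). After 44 h further culture, infection was read as luciferase luminescence following a 15 min substrate incubation at room temperature.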
HCMV inh = blocks human cytomegalovirus replication; HFF cells, HCMV-luciferase reporter, 72 h; stronger effect = lower value; activity change, negative = inhibition, % at 57.5 µM; 410,000 tested, 4.5% active; AID 1259415; in the data active means activity change below about -60%; inconclusive means no clear call, values can overlap the other calls; inactive means above about -39%
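HFF cells seeded 16 h at 37C, treated with compounds, infected with luciferase-reporter HCMV at MOI 1 PFU/cell; luciferase read at 72 h post infection, normalized to buffer-only and Salinomycin controls.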
Pf growth 48h = inhibits P. falciparum growth in the first generation, 48 h; Potency, µM (highest dose often 28.7 µM), without a hit: at the highest dose activity change, negative = inhibition, most hits filed as inhibitors; P. falciparum luciferase growth in erythrocytes, 48 h; AID 504832; 310,000 tested, 5.9% active; further: potency means the concentration at half of the fitted maximal effect
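Firefly luciferase activity from engineered P. falciparum reports growth; inhibitors lower the luminescent signal. Cultures contained 2% hematocrit erythrocytes at 0.1% final parasitemia.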
Pf growth 96h = P. falciparum growth inhibition at 96 hours; P. falciparum luciferase reporter growth, 96 h; Potency, µM (highest dose often 28.7 µM), for inactives: at the highest dose activity change, negative = inhibition, hits mostly inhibitors; 320,000 tested, 6.9% active; further: potency means the concentration at half of the fitted maximal effect
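Two-generation exposure (96 h) targets delayed-death phenotype. Reporter parasites carrying integrated firefly luciferase, in red cells at 2% hematocrit and 0.05% parasitemia final, kept at 37 C, 5% CO2; luminescence loss indicates inhibition.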
* = called active by the depositor; u = inconclusive; x = not tested or not shown. Unless noted, the call rests on the fitted dose curve; in most records, active means well fitted inhibition curve with a large enough effect; inconclusive means small, poorly fitted or top-dose-only effect, or another doubt; inactive means no such curve, though single readings can be large or run the other way. On the % scale 0 is the no-effect control and ±100 the full control effect.

SMILES | HCV inhibitor | HCMV inh | Pf growth 48h | Pf growth 96h
CC(C)[C@H](NC(=O)c1ccc([N+](=O)[O-])cc1Cl)C(=O)N1CCN(C/C=C/c2ccccc2)CC1 | 14.1µM* | -19.6 | x | x
COCCN1CCc2nc(SCC(=O)Nc3ccc(C)c(Cl)c3)[nH]c(=O)c2C1 | x | -14.2 | x | x
CCOC(=O)c1c(NC(=O)c2ccc(C)cc2)sc2c1CC(C)(C)NC2(C)C | x | x | 34.4% | 39.5%
O=C(CNC(=O)c1ccc(F)cc1)N/N=C/c1cc(Br)ccc1OCc1ccccc1 | u | 10.0 | 2.2% | u
CC(C)(C)n1nnnc1C(c1cccnc1)N1CCN(c2cccc(C(F)(F)F)c2)CC1 (stereo unspecified) | -5.9% | -19.7 | 3.7µM* | -25.1%
CC(=O)c1cccc(Nc2ccc(-c3ccccc3F)nn2)c1 | u | 77.0 | 303.5% | 5.9%
COc1ccc(NC(=O)c2cc(C3CCCCN3C(=O)CCc3ccccc3)on2)c(C)c1 (stereo unspecified) | x | 15.3 | x | x
O=c1oc2c(CN3CCCCC3)c(O)ccc2c2c1CCCC2 | 16.2% | -1.0 | x | u
CC(C)(C)n1nnnc1C(c1ccccc1)N1CCN(c2ncc(C(F)(F)F)cc2Cl)CC1 (stereo unspecified) | x | -77.5* | x | x
CCOC(=O)c1cc([N+](=O)[O-])c([N+](=O)[O-])cc1NC(C)=O | u | -100.2* | -0.3% | -13.8%
O=C1C2CC=CCC2C(=O)N1c1ccc(OCC(O)Cn2nnc3ccccc32)cc1 (stereo unspecified) | -28.5% | u | x | 14.7µM*
Cc1c(O)c(CN2CCCCC2)cc2c3c(c(=O)oc12)CCC3 | u | 51.6 | 10.4µM* | 9.28µM*
CCc1ccc(NS(=O)(=O)c2[nH]ncc2C(=O)OC)cc1 | x | -18.6 | x | x
COC(=O)c1ccn(-c2nc(-c3ccc(Cl)cc3)cc(C(F)(F)F)n2)n1 | x | -8.4 | x | x
O=S(=O)(NC1CCCCC1N1CCN(c2ccc(F)cc2)CC1)c1ccc(Cl)cc1 (stereo unspecified) | -8.8% | x | 13.1µM* | u
CNc1snc(C)c1C(=O)OC(C)C(=O)c1ccc(F)cc1 (stereo unspecified) | 11.2µM* | -78.7* | u | 0.2%
COc1ccccc1N1CCN(C(=O)CCn2cnc3onc(-c4ccc(F)cc4)c3c2=O)CC1 | x | -12.1 | x | x
OCCCn1c(-c2ccccc2)csc1=Nc1ccccc1 | u | -30.5 | u | u
CC(=O)Nc1ccc(N=c2cc([N+](=O)[O-])cc(Cl)n2O)cc1 | 10µM* | -85.0* | -18.8% | -0.9%
O=C(c1cc(-c2cccc(Cl)c2)nc2ccccc12)N1CCCC1 | -4.8% | 40.7 | u | -0.5%
CC(=O)c1cc(-c2ccc(F)cc2)n(CC(=O)NC2CCCCCC2)c1C | x | 0.0 | x | x
COc1ccccc1-n1cc([C@@H]2C[C@H]3CN(c4ccccc4)C(=O)[C@]34CCCN24)cn1 | 5.62µM* | -96.9* | 23.7% | -2.4%
Cc1c(C)c2ccc(O)c(CN3CCCC3)c2oc1=O | 5.2% | 30.9 | u | u
CCOc1ccc(/C=N/Nc2cc(N3CCOCC3)nc(C)n2)c(O)c1 | -22.4% | 172.7 | -7.0% | 6.57µM*
CCOC(=O)Cc1ccc(NC(=O)N2CCC(CN3CCCCCC3)CC2)cc1 | x | 2.9 | x | x
SMILES | HCV inhibitor | HCMV inh | Pf growth 48h | Pf growth 96h
CCC(C)n1c(=N)c(C(=O)NC2CCCCC2)cc2c(=O)n3ccccc3nc21 (stereo unspecified) | x | -27.0 | x | x
COc1ccccc1C(=O)NCC(=O)n1nc(C)cc1C | 4.0% | -3.1 | 6.8% | 13.1µM*
CCn1c(COc2ccc(OC)cc2)nc2ccccc21 | 6.7% | 50.5 | 56.9% | 4.65µM*
COc1ccc(NC(=O)c2cc(CN3CCCC3)on2)cc1Cl | x | 35.8 | x | x
Cc1cc(C(=O)C(C)Sc2cccc[n+]2[O-])c(C)n1-c1ccc(Cl)cc1 (stereo unspecified) | 4.47µM* | -26.3 | -4.9% | 11.7µM*
Cc1ccccc1N(CC(=O)NCCSc1ccccn1)S(=O)(=O)c1ccccc1 | 13.5% | -25.8 | u | 10.4µM*
c1ccc(-n2cc(CN3CCCC(CN4CCCC4)C3)c(-c3ccc4c(c3)OCO4)n2)cc1 (stereo unspecified) | 12.6µM* | u | u | 44.5%
O=C(Nc1nc(-c2ccc3ccccc3c2)cs1)c1ccc(N2C(=O)CCC2=O)cc1 | -25.3% | -70.7* | -6.6% | -19.0%
COc1ccccc1CNC(=O)CSc1nc2nc(C)c(Cc3ccccc3C)c(C)n2n1 | x | -5.3 | x | x
